Compound activity deposited in PubChem by National Center for Advancing Translational Sciences (NCATS).
HepG2 viability = kills HepG2 cells in TGF-b inhibitor counter-screen; hit rate 0.76% among 410,000; Potency, µM (series often up to 46.1 µM), actives largely listed as cytotoxic; AID 588856; HepG2 CAGA-GFP viability, ATP luminescence, 18 h
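HepG2 CAGA-GFP cells (1000/well, DMEM with 1% FBS) received compound, then TGF-beta at 500 pg/mL final, and were incubated 18 hours at 37 degrees C. Viability was read by CellTiter-Glo luminescence. Media-only wells were set as complete cell-killing and DMSO as no toxicity.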
IL1B secr inh = inhibitors of inflammasome signaling (IL-1 beta secretion). hit rate 4.7% among 360,000. THP-1 LPS/ATP IL-1B secretion, AlphaLISA, 16 h; hits give low values. AID 743279. activity change, % at 57.5 µM; in the data active means activity change below about -50%; inconclusive means mostly about -30% to -49%
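THP-1 cells pretreated 1 hr with compounds (up to 57.5 uM final), then stimulated with LPS (250 ng/mL final) plus ATP (1.25 mM final); secreted IL-1B measured by AlphaLISA after 16 hr, decreased signal indicating inhibition.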
DT40 TDP1 CPT = DT40-hTDP1 cell growth loss with CPT; Potency, µM (top dose mostly 46.2 µM), most hits filed as inhibitors; chicken DT40 Tdp1-/-;hTDP1 cells + 20 nM CPT, ATP luminescence, 48 h; hit rate 12% among 420,000; further: nearly all actives have a fitted effect of over 55% in size
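Chicken DT40 Tdp1-/- cells stably complemented with human TDP1 were seeded at 400 cells/well in medium containing 20 nM camptothecin, exposed to pin-transferred compounds, and grown at 37 °C for at least 48 hr. Viability was read as ATP luminescence.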
TDP1 block = inhibitors of human tyrosyl-DNA phosphodiesterase TDP1 | Q9NUW8 | recombinant TDP1, AlphaScreen DNA substrate cleavage | hit rate 0.28% among 350,000 | Potency, µM (titrated, usually from 130 µM), usual class: inhibitors; further: nearly all actives have a fitted effect of over 40% in size
Target sequence (Q9NUW8 whole entry, looked up): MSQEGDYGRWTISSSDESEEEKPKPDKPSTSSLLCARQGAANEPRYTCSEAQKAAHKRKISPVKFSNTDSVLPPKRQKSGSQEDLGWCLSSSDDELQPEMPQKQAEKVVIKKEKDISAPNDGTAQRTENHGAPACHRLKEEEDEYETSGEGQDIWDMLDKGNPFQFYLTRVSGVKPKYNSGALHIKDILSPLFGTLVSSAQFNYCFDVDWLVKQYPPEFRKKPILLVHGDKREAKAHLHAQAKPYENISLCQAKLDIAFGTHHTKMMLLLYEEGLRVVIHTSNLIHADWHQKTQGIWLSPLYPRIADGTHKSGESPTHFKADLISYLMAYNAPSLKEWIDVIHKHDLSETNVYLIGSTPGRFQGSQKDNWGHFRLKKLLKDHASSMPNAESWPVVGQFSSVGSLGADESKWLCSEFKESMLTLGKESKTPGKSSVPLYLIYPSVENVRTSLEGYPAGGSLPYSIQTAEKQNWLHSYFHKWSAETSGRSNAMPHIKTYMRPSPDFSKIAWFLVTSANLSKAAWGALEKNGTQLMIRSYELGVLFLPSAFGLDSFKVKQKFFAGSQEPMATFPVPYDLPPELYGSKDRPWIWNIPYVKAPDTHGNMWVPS
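Tdp1 1 nM final; 15 min RT w/ cpd; substrate 15 nM, 5 min; beads 10 ug/ml, 10 min; AlphaScreen read. Neg ctrl: no enzyme.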
DT40 TDP1 no CPT = qHTS for Inhibitors of human tyrosyl-DNA phosphodiesterase 1 (TDP1): qHTS in cells in absence of CPT. DT40 Tdp1-/- hTDP1 cells, no CPT, ATP luminescence, 48 h. Potency, µM (titrated, usually from 46.2 µM), usual class: inhibitors. hit rate 15% among 420,000; further: nearly all actives have a fitted effect of over 55% in size
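Chicken DT40 Tdp1-/- cells stably complemented with human TDP1 were seeded at 400 cells/well with DMSO in place of 20 nM camptothecin. After compound pinning, cells grew at least 48 hr at 37 °C; viability read by CellTiter-Glo luminescence.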
TGFb inhibitor = blocks TGF-b signaling; HepG2 CAGA-GFP TGF-b/SMAD3 reporter, GFP fluorescence, 18 h; TGF-beta stimulated, 500 pg/mL final; Potency, µM (titrated, usually from 46.1 µM), hits mostly inhibitors; hit rate 1.2% among 410,000; further: nearly all actives have a fitted effect of over 65% in size
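TGF-beta reporter screen: HEPG2 CAGA-GFP, 1% FBS, 500 pg/mL TGF-beta final, 18 h; per-cell GFP summed per well; curves fitted and categorized by class.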
A number is an active result; i = inactive; ? = inconclusive; nt = no result given; [ ] = remark or other dose. Compounds with a hit are over-represented: about 19% of the library has one in this group of screens. Unless noted, the call rests on the fitted dose curve; in most records, active means well fitted curve in the direction sought with a large enough effect; inconclusive means small, poorly fitted or top-dose-only effect, or another doubt; inactive means no such curve, though single readings can be large; an effect the other way counts as inactive or inconclusive.

SMILES	HepG2 viability	IL1B secr inh	DT40 TDP1 CPT	TDP1 block	DT40 TDP1 no CPT	TGFb inhibitor
CCN(CC(=O)NCc1cccs1)C(=O)c1ccc(S(=O)(=O)N(CC)c2ccccc2)cc1	i	i	i	i	i	i
CCOC(=O)c1sc(NC(=O)c2ccncc2)c(C#N)c1C	i	i	6.5µM	i	5.2µM	?
COC(=O)c1ccc(Cl)c(NC(=O)CN(c2ccccc2)S(=O)(=O)c2ccc(OC)cc2)c1	i	i	?	i	16µM	i
CC1=NN(C(N)=S)C(=O)C1N=Nc1ccc(S(N)(=O)=O)cc1 (centres undefined)	i	i	i	nt	i	i
COC(=O)c1ccccc1NC(=O)CSc1nnc2cc(C)c3cc(C)cc(C)c3n12	i	nt	?	i	?	i
O=C(CN(Cc1ccc(Cl)cc1)C(=O)c1csnn1)NCc1ccc(F)cc1	i	i	i	nt	?	i
CN(C)c1ccc(C(=O)Nc2nnc(C3=COCCO3)o2)cc1	i	i	?	i	?	i
C(=Nc1cnc2ccccc2c1)c1ccncc1	i	nt	i	nt	i	i
COc1ccc(-n2c(C)cc(C(=O)CN3C(=O)NC4(CCCc5sccc54)C3=O)c2C)cc1 (centres undefined)	i	i	16µM	i	21µM	?
CC(=O)c1ccc(NC(=O)CSc2nc(N)c3cc4c(nc3n2)CCCC4)cc1	i	i	?	i	?	?
Cc1ccc(NC(=O)c2cc(NC(=O)c3ccco3)ccc2N2CCCCC2)cc1	i	i	?	i	?	?
Clc1ccc(OCCn2cnc3ccccc32)cc1	i	i	23µM	i	18µM	?
CC1(C)Cc2c(C#N)c(NCCN3CCOCC3)nc(-c3ccco3)c2CO1	i	i	i	i	?	i
O=C1CC(Sc2nnc(-c3ccccc3)o2)C(=O)N1c1ccccc1 (centres undefined)	i	i	2.9µM	i	4.6µM	i
O=[N+]([O-])c1ccc(N2CCCCC2)nc1N1CCCCC1	i	i	?	i	21µM	i
CC(C)(C)C(=O)OCCNc1nc(-c2ccccc2)nc2ccccc12	i	-54	?	i	21µM	i
COc1ccc(OC)c(C2=NNC(=NCc3ccc4c(c3)OCO4)SC2)c1	i	i	?	i	?	?
CCCCN(C=O)c1c(CC)nc2c(OCc3ccc(Cl)cc3)cccn12	i	-51	18µM	nt	23µM	?
COc1ccc2c(c1)C(=O)N1[C@H]3c4cc(Cl)ccc4OC[C@@H]3[C@H](c3ccccc3)[C@]1(C)C(=O)N2	i	?	?	i	?	i
CC(C)n1ncc2c(C(=O)Nc3cccc(S(=O)(=O)N(C)C)c3)cc(C3CC3)nc21	i	nt	18µM	i	9.2µM	i
COc1cccc(NC(=O)Cn2c(=O)n(-c3ccccc3)c(=O)c3c2c2cc(OC)ccc2n3C)c1	i	nt	i	i	i	i
CCOc1ccc(-c2nc(-c3ccncc3)no2)cc1OCC	i	i	i	i	i	i
Cc1c(Cl)ccc2sc(N3CCN(C(=O)CS(=O)(=O)c4ccccc4)CC3)nc12	i	nt	6.5µM	i	4.1µM	10µM
CCn1c(CNC(=O)C23CC4CC(CC(C4)C2)C3)nnc1SCC(=O)Nc1ccc(C)cc1	i	nt	i	i	?	?
CCOC(=O)c1ccc(NC(=O)CC2S/C(=N/N=C/c3c[nH]c4ccccc34)NC2=O)cc1 (centres undefined)	i	-68	i	i	?	i
SMILES	HepG2 viability	IL1B secr inh	DT40 TDP1 CPT	TDP1 block	DT40 TDP1 no CPT	TGFb inhibitor
O=C(Cn1cc(F)c(=O)[nH]c1=O)c1ccco1	i	i	i	nt	i	i
Cc1cccc(N2CCN(S(=O)(=O)c3ccc(F)c(C(=O)Nc4ccc(C(C)C)cc4)c3)CC2)c1C	i	nt	?	i	?	i
CCCCCCCCCCCCCCCC(=O)OC(CO)CO	nt	nt	nt	i	nt	nt
COc1cccc(-c2cnc(C(O)c3ccc(C(C)(C)C)cc3)[nH]2)c1 (centres undefined)	i	i	?	nt	18µM	?
Cc1oc2ccc(O)c(CN3CCOCC3)c2c1C(=O)Nc1cccc(C(F)(F)F)c1	i	nt	16µM	i	?	i
C[C@@]12C(=O)Nc3cc(F)ccc3C(=O)N1[C@H]1c3ccccc3OC[C@@H]1[C@@H]2c1ccccc1	i	-75	?	i	?	i
CCOc1ccc(S(=O)(=O)NCCc2c(C)[nH]c3c(Cl)cccc23)cc1C	18µM	nt	23µM	i	?	16µM
Cc1ccnc(NC(=O)CN2C(=O)NC(C)(c3ccc4ccccc4c3)C2=O)c1 (centres undefined)	i	i	i	i[0.505 µM]	?	?
COc1ccc(Cl)cc1-c1cc(C(=O)N[C@H](C)c2ccccc2)[nH]n1	i	i	2.6µM	nt	3.7µM	i
OCC1OC(c2ccc(OCc3ccccc3)cc2OCc2ccccc2)C(O)C1O (centres undefined)	i	?	10µM	nt	9.2µM	i
CC(C)(C)c1ccc(NC(=O)c2cc[n+]([O-])cc2)cc1	i	i	i	nt	?	i
Cc1c(C(=O)NC2CCC(C)CC2)oc2ccccc12 (centres undefined)	i	i	i	i	i	i
COc1ccc(/C=N/NC(=O)c2nn(-c3ccc(C)c(C)c3)c(=O)c3ccccc23)cc1	i	i	9.2µM	i	3.26µM	i
O=C(Cc1ccc(-c2ccccc2)cc1)NCCS(=O)(=O)N1CCN(c2ccccc2)CC1	i	nt	?	i	?	i
CCOc1cc(Br)c(C(C)NC(=O)c2cccnc2)cc1OCC (centres undefined)	i	i	18µM	nt	23µM	i
COc1ccc(CC(=O)NCC(c2ccc(N(C)C)cc2)N2CCOCC2)cc1OC (centres undefined)	i	nt	?	i	?	i
O=C(C1CC1)N1CCN(S(=O)(=O)c2ccc3c(c2)OCCO3)CC1	i	i	i	i	i	i
NS(=O)(=O)c1ccc(CNC(=S)NC2CCCCC2)cc1	i	i	i	i	i	i
COc1ccc(SCCN2CC[C@@H](C(C)(C)C)CCC2=O)cc1	i	i	?	i	16µM	?
COc1ccc(N2CCN(C(c3ccccc3F)c3sc4nc(-c5ccco5)nn4c3O)CC2)cc1 (centres undefined)	i	nt	i	i	i	?
Cc1cccc(CC(=O)NCc2nc3cccnc3n2Cc2ccc(F)cc2)c1	i	nt	?	i	?	?
COc1ccc(N2CCN(C(=O)COC(=O)c3oc4ccccc4c3C)CC2)cc1	i	i	21µM	i	16µM	i
